For assay [1], the target named is Solute carrier family 12 member 5 (Homo sapiens) (UniProt Q9H2X9). As to the kind of experiment: retest of KCC2 transport modulators without sodium – cell-based, HEK293 KCC2, thallium flux, secondary assay, confirmation (AID 1713;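 active = thallium flux slope above the same plate's solvent-only control mean plus 3 SD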). To be noted: FluoZin2 fluorescence, at 10 µM, stronger effect = higher value.
A short description of the next assay: PubChem AID 1714.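 Note: raw slope of fluorescence over initial fluorescence between 10 and 20 s after thallium.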 To be noted: HEK293-KCC2 + bumetanide/ouabain, thallium flux FluoZin2; at 10 µM; stronger effect = higher value.
Assay [2] concerns the target Solute carrier family 12 member 5 (Homo sapiens) (UniProt Q9H2X9). As to the kind of experiment: retest of KCC2 transport modulation, ouabain-free – cell-based, HEK293 KCC2, thallium flux, FluoZin2, secondary assay 2, confirmation (AID 1715;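 active = thallium flux slope more than 3 SD above or below the plate's solvent-only control mean, mostly below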;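 note: raw slope with 0.1% DMSO as baseline and bumetanide as block control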). Particulars: HEK293-KCC2, thallium flux FluoZin2 fluorescence; at 10 µM; actives lie on both sides; F/F0 rise rate, 10–20 s post-thallium.

The nature of assay [3]: compound effects on native HEK Tl+ uptake – HEK cells, counterscreen 1, counter-screen for KCC2 modulator project, confirmation (AID 1716;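 active = thallium flux rate significantly above the same plate's solvent-only control wells, beyond their mean plus 3 SD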). To be noted: HEK293 parental cells, thallium flux FluoZin2, ouabain; at 10 µM; baseline-ratio fluorescence slope, 10–20 s after thallium. On the technique in general: A counterscreen serves to expose hits that act by an unwanted route or on another target.

In assay [4] the target is Solute carrier family 12 member 5 (Homo sapiens) (UniProt Q9H2X9). As to the kind of experiment: modulation of KCC2 thallium flux in HEK cells – cell-based, ouabain, retest, confirmation (AID 1717;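 active = thallium flux slope beyond 3 SD from same-plate DMSO control mean in most replicates, usually higher, sometimes lower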;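 note: slope of initial-normalized fluorescence between seconds 10 and 20 after thallium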). Particulars: HEK293-KCC2, thallium flux FluoZin2 fluorescence, at 10 µM, bidirectional: low = inhibitor, high = activator.
A short description of assay [5]: native HEK Tl+ uptake effects, second counter-screen – HEK cells, counterscreen 2, counter-screen for KCC2 modulator project, confirmation (AID 1718;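 active = thallium flux slope above the same plate's solvent-control mean plus 3 SD in both duplicate wells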;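 note: run without ouabain in cells lacking the KCC2 cotransporter; slope of fluorescence scaled to its starting value between 10 and 20 s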). Particulars: HEK293 parental, thallium flux FluoZin-2 fluorescence slope; at 10 µM.
The nature of assay [6]: inhibitors of TNFa-induced NFkB p65 translocation, primary screen, imaging, HUVEC, MLSMR starter and 10KST1 sets (AID 438;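 active = inhibition above 20% together with a positive visual image hit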;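 note: compound added about 3h40 before a 20 min TNFalpha stimulation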;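 for inhibition: signal is the nuclear over cytoplasmic p65 intensity ratio per well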). To be noted: HUVEC TNFa-induced p65 nuclear translocation; cell count: measured here: nuclei count (cytotoxicity indicator), at 2.08 µM; inhibition: at 2 µM, stronger effect = higher value, 0% TNFa-plus-vehicle, 100% no-TNFa wells.
A short description of assay [7]: reduction of polyQ htt aggregates in cells – imaging, exon1htt(103Q)mCFP cells, high-content imaging, primary screen (AID 483;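 active = visual image review flags a hit and inhibition of aggregation exceeds 20%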;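 note: compound exposure lasted 3 days before fixation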;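 for nuclei count: percent of the per-plate median nuclei count of sample wells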). Particulars: exon1htt(103Q)mCFP cell line, aggregate imaging, at 2 µM; inhibition of aggregation: stronger effect = higher value; nuclei count: measured here: cell count, toxicity.
Assay [8] can be described thus: endothelial E-selectin expression blockers – imaging, HUVEC, immunofluorescence, MLSMR starter and 10KST1 sets, primary screen (AID 487;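 active = visually confirmed hit in the image check and inhibition above 20%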;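 for inhibition: signal is fraction of cell area covered by stained E-selectin grains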;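 for nuclei count: 100% = median nuclei count of all wells on the same plate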). To be noted: HUVEC TNFalpha-induced E-selectin immunofluorescence imaging, at 2 µM; inhibition: stronger effect = higher value; nuclei count: measured here: cell number, toxicity.
The target in assay [9] is Voltage-gated potassium channel subunit beta-2 (Rattus norvegicus) (UniProt P62483). As to the kind of experiment: inhibitors of rat Kvbeta2 reductase activity – biochemical, NADPH fluorescence, primary screen (AID 622;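 active = fluorescence slope higher than the sample average by over 3 SD, cut at about -0.22 in these data, passing the limit was not always enough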;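 note: slope of raw intensity against log time taken from 70 to 1610 s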). Particulars: recombinant KvBeta, 4-cyanobenzaldehyde reduction, at 10 µM, stronger effect = higher value.
Assay [10] shares this target. The assay can be described thus: enhancers of rat Kvbeta2 NADPH turnover – biochemical, NADPH fluorescence, primary screen (AID 623;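 active = NADPH fluorescence slope more negative than the mean of all samples by about 3 SD, 99.7% confidence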;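 note: fluorescence intensity change per second fitted from 20 to 320 s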). To be noted: Recombinant KvBeta, NADPH fluorescence decrease slope, 10 min; at 10 µM; stronger effect = lower value.
Assay [11] deals with Alpha-2C adrenergic receptor (Homo sapiens) (UniProt P18825). The assay can be described thus: compounds altering alpha2C-coupled GIRK flux – cell-based, HEK293 alpha2C/GIRK1/2, thallium flux, primary screen (AID 624;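 active = fluorescence slope after compound addition differing from the mean of all screened samples at 99.7% confidence, in either direction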;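 note: slope of fluorescence ratio to pre-addition baseline per second over 15 to 24 s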). To be noted: thallium flux BTC fluorescence, at 10 µM, actives lie on both sides.
Assay [12] in a line: blockers of RIG-like receptor reporter activation – cell-based, Sendai virus stimulus, luciferase, 10K MLSCN set, TLR/RLR signaling modifier project, primary screen (AID 602276;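 active = inhibition at or above 50% at 10 µM; inactive = inhibition below 50%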;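 note: firefly luciferase from ISG56 promoter only with Renilla not read in this screen; 0% = Sendai virus plus DMSO and 100% = medium plus DMSO without virus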). To be noted: HEK293 RL24 IRF3 luciferase reporter, at 10 µM, stronger effect = higher value.
The nature of assay [13]: TLR3 IRF3 reporter activation blockers – cell-based, poly I:C stimulus, luciferase, 10K MLSCN set, primary screen (AID 602277;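 active = inhibition of the reporter signal at or above 50%; inactive = inhibition below 50%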). To be noted: HEK293-TLR3 RL24 IRF3 luciferase reporter, at 10 µM, stronger effect = higher value. (In general: A reporter such as luciferase makes a cellular process visible.)

This is an account of results in PubChem BioAssay.

The list shows a part of the results. Inconclusive results are not listed. Active and inactive are the calls of the source.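 Rule for the calls, unless noted: active = thallium entry rate above the same plate's blocked-transporter control wells by more than 3 SD; inconclusive = the two repeat wells disagree; inactive = the rest.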

Solute carrier family 12 member 5 (Homo sapiens), sequence (Q9H2X9 whole entry, looked up): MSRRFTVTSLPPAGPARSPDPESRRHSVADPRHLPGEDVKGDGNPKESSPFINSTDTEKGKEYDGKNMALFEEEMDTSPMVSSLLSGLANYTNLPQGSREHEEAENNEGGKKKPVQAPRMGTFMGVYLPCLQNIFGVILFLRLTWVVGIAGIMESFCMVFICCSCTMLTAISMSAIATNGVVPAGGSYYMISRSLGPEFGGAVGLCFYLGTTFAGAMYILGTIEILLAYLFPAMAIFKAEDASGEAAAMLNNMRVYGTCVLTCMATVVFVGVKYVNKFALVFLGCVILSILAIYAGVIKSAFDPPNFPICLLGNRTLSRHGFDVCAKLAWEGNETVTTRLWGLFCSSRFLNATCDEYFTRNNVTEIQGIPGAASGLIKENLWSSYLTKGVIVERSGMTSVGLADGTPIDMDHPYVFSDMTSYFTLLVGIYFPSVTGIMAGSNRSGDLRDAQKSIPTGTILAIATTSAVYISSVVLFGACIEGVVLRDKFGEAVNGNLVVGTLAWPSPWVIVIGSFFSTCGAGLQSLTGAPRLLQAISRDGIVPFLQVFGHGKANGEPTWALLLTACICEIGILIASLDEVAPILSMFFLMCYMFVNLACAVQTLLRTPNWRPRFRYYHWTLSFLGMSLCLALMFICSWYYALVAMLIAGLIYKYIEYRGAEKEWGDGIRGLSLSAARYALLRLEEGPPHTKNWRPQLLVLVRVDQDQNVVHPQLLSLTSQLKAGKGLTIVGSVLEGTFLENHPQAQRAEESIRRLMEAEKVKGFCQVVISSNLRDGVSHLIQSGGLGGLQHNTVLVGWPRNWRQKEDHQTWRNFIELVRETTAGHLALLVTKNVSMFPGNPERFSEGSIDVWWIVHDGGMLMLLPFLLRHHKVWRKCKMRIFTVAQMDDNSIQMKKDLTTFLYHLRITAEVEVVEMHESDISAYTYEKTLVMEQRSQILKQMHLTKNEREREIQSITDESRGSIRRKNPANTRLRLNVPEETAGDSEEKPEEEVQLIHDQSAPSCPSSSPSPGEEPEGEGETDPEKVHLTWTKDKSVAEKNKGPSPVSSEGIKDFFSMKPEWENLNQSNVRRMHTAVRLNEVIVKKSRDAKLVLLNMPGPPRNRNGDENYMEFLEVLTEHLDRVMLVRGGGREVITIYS
Voltage-gated potassium channel subunit beta-2 (Rattus norvegicus), sequence (P62483 whole entry, looked up): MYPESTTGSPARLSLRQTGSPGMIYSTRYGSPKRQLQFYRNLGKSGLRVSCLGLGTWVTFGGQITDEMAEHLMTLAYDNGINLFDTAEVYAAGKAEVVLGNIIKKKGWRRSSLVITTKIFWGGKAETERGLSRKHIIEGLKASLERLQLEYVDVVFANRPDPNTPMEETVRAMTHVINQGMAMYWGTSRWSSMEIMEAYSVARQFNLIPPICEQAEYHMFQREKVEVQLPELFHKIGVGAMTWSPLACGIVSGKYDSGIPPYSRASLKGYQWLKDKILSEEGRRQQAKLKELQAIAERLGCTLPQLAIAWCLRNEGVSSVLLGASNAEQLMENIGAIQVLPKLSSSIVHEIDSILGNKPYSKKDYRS
Alpha-2C adrenergic receptor (Homo sapiens), sequence (P18825 whole entry, looked up): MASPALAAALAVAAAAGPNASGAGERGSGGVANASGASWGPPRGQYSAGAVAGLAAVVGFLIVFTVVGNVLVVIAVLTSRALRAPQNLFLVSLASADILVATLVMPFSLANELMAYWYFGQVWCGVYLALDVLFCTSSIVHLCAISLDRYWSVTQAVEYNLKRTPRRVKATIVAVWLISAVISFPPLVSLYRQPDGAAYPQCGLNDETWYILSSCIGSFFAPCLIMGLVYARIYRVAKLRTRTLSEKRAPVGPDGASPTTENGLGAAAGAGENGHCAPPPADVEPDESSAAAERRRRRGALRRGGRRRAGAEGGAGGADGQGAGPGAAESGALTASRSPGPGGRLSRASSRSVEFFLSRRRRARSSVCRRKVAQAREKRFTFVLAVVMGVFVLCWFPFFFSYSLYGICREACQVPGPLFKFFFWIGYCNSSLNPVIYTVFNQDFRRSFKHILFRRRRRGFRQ

Turning to `O=C(NC(CC(=O)N1CCN(c2ccccc2)CC1)c1ccccc1)c1ccccc1Cl` (stereo not drawn), the normalised thallium flux (F/F0 slope) in assay [1] is 0.00747 (inactive). Besides, the results for the normalized thallium flux (in the assay “PubChem AID 1714”; in [2]) were 0.00528 (inactive) and 0.0333 (inactive), respectively. The thallium flux rate (normalised fluorescence) in [3] is 0.00637 (inactive). The raw Tl+ flux slope (below DMSO = inhibition, above = activation) in assay [4] was 0.019 (inactive). In [5], the thallium flux slope is 0.00971 (inactive).

In the case of `COC(=O)c1cccnc1NC(=S)NC(C)C`, the normalised thallium flux (F/F0 slope) in assay [1] was 0.0244 (active). The normalized thallium flux in the assay “PubChem AID 1714” was 0.0413 (active); in assay [2], 0.0368 (inactive). Moreover, the thallium flux rate (normalised fluorescence) in [3] is 0.035 (active). Also, the raw Tl+ flux slope (below DMSO = inhibition, above = activation) in assay [4] is 0.0394 (active). Moreover, in [5], the thallium flux slope is 0.0178 (active).

With `COC(=O)c1sccc1NC(=O)CCC1CCCC1`, the normalised thallium flux (F/F0 slope) in assay [1] is 0.00664 (inactive). Also, the results for the normalized thallium flux (in the assay “PubChem AID 1714”; in [2]) were 0.00434 (inactive) and 0.032 (inactive), respectively. Further, in assay [3], the thallium flux rate (normalised fluorescence) was 0.00709 (inactive). For the same molecule, the raw Tl+ flux slope (below DMSO = inhibition, above = activation) in assay [4] is 0.0186 (inactive). Moreover, the thallium flux slope in [5] was 0.00941 (inactive).

With `CCOc1ccc(NC(=O)CN(C)CC(=O)Nc2cccc(Cl)c2C)cc1OCC`, the normalised thallium flux (F/F0 slope) in assay [1] was 0.00801 (inactive). Besides, the normalized thallium flux in the assay “PubChem AID 1714” was 0.00595 (inactive); in [2], 0.0338 (inactive). In addition, in assay [3], the thallium flux rate (normalised fluorescence) was 0.00749 (inactive). For the same molecule, in [4], the raw Tl+ flux slope (below DMSO = inhibition, above = activation) is 0.0213 (inactive). Also, in [5], the thallium flux slope is 0.0107 (inactive).

As to `CCOc1ccc(C(=O)NCCCN2CCCC2=O)cc1`, the normalised thallium flux (F/F0 slope) in [1] was 0.00821 (inactive). For the same molecule, the normalized thallium flux is 0.00728 (inactive) in “PubChem AID 1714” and 0.0335 (inactive) in [2]. Besides, the thallium flux rate (normalised fluorescence) in [3] was 0.00778 (inactive). Moreover, the raw Tl+ flux slope (below DMSO = inhibition, above = activation) in assay [4] was 0.0225 (inactive). Also, the thallium flux slope in assay [5] was 0.0108 (inactive).

In the case of `Cc1oc(C(N)=O)cc1COc1ccc(C(N)=O)cc1`, in assay [1], the normalised thallium flux (F/F0 slope) is 0.01 (inactive). Also, the normalized thallium flux in “PubChem AID 1714” is 0.00743 (inactive); in assay [2], 0.0348 (inactive). For the same molecule, in [3], the thallium flux rate (normalised fluorescence) is 0.00438 (inactive). For the same molecule, the raw Tl+ flux slope (below DMSO = inhibition, above = activation) in [4] was 0.0196 (inactive). Besides, in assay [5], the thallium flux slope is 0.0116 (inactive).

Consider `CCOc1cccc(/C=N/N2C(=O)CSC2=S)c1O`, for which the normalised thallium flux (F/F0 slope) in [1] was 0.00656 (inactive). Further, the normalized thallium flux in “PubChem AID 1714” is 0.0152 (active); in assay [2], 0.0319 (inactive). Also, in assay [3], the thallium flux rate (normalised fluorescence) is 0.0178 (active). Further, the thallium flux slope in assay [5] is 0.0167 (active).

With `CCC(=O)NC(=Nc1nc2ccccc2s1)NC(=O)CC`, the normalised thallium flux (F/F0 slope) in assay [1] was 0.00696 (inactive). Further, the normalized thallium flux in “PubChem AID 1714” was 0.0683 (active); in assay [2], 0.0951 (active). Further, in assay [3], the thallium flux rate (normalised fluorescence) was 0.0894 (active). The raw Tl+ flux slope (below DMSO = inhibition, above = activation) in assay [4] was 0.0811 (active). Besides, in assay [5], the thallium flux slope is 0.0859 (active).

What is called inhibition is the change of the read-out against control, counted positive when it falls. Consider `O=C(C1CCN(c2nnc(-n3cccc3)s2)CC1)N1CCc2ccccc2C1`, for which the cell count in [6] came out at 479. The inhibition is -5% (inactive) in assay [6], -9.9% (inactive) in assay [8], 0.226% (inactive) in [12] and 24.9% (inactive) in assay [13]. Further, in assay [7], the inhibition of aggregation is -15.5% (inactive). Moreover, the figures for the nuclei count in assay [7] and in [8] were 65.3% and 104%, respectively. In addition, the fluorescence slope in [9] is -0.605 (inactive). Also, the NADPH fluorescence slope in [10] was -3.9e-05 (inactive). For the same molecule, the slope in assay [11] is 0.00552 (inactive). Further, the normalised thallium flux (F/F0 slope) in assay [1] was 0.00728 (inactive). The normalized thallium flux is 0.00506 (inactive) in the assay “PubChem AID 1714” and 0.0245 (active) in [2]. The thallium flux rate (normalised fluorescence) in assay [3] is 0.00773 (inactive). Also, the thallium flux slope in assay [5] was 0.0107 (inactive).

In the case of `COc1cc(OC)cc(C(=O)NCCSCc2ccco2)c1`, the normalised thallium flux (F/F0 slope) in assay [1] was 0.00951 (inactive). The normalized thallium flux in “PubChem AID 1714” was 0.00654 (inactive); in [2], 0.0289 (inactive). The raw Tl+ flux slope (below DMSO = inhibition, above = activation) in assay [4] was 0.0187 (inactive). Besides, in assay [5], the thallium flux slope is 0.0101 (inactive).
